Experimental data: PubChem BioAssay (Tox21)
Records with an inconclusive call do not appear. Entries that show only a call come without a potency. Active and inactive are the calls of the source. Calls follow the shape of the dose curve; as a rule, active = well fitted cell-killing curve with a large enough effect in the repeat runs; inconclusive = weak or mixed curves, or effect the other way; inactive = flat fitted curve, though single readings scatter.

Assays:
[1] = cAMP Responsive Elements (CRE) small molecule antagonists, cell-based qHTS assay: qHTS cell viability counter screen (AID 2060913); also: nearly all actives have a fitted effect of over 40% in size
How it was run: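 Cytotoxicity read in the same wells as the CRE-bla HEK293T antagonist assay: after 3 h compound with 0.25 uM NKH477 final and 2 h beta-lactamase substrate, CellTiter-Glo luminescence measured.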

[2] = cAMP Responsive Elements (CRE) small molecule agonists, cell-based qHTS assay: qHTS cell viability counter screen (AID 2060914); also: nearly all actives have a fitted effect of over 50% in size
How it was run: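 In the same wells as the reporter read, viability of CRE-bla HEK 293T cells was quantified by CellTiter-Glo luminescence after a 3 h compound exposure.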
Potency is read from the fitted curve at half-maximal effect.

Compound | Potency [1] | Potency [2]
CC(C)(c1ccc(O)c(-c2ccccc2)c1)c1ccc(O)c(-c2ccccc2)c1 | 61.1 µM (active) | 61.1 µM (active)
O=C(CCCCl)c1ccc(F)cc1 | inactive | inactive
CCCCC(C#N)(Cn1cncn1)c1ccc(Cl)cc1 (stereo not drawn) | inactive | inactive
CCCCOC(=O)c1ccccc1N | inactive | inactive
